# System: T1, LZK
# T1 construct: gene MAP3K13
# Conditions: concentration: 1 μM, replicates: in singlicate; n = 1
# 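Further: KINOMEscan kinase panel screen.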
row,Structure (SMILES),%Inh
1,COc1cccc(NC(=O)Nc2ccc(C)c(-c3ccc(C(=O)Nc4ccncc4)cc3)c2)c1 [GSK1398474],0%
2,CS(=O)(=O)Cc1ccc(Nc2nccc(-c3c(-c4cccc(NC(=O)C5CCCCC5)c4)nn4ncccc34)n2)cc1 [GSK350559],0%
3,COc1ccc(Nc2nccc(-c3ccc(NC(=O)c4cc5cc(F)ccc5[nH]4)cc3)n2)cc1 [GSK1229496],21%
4,Cc1cccc2c(-c3ccncn3)c(-c3ccc(F)cc3)nn12 [GW515532],0%
5,NS(=O)(=O)c1cccc(N/C=C2\C(=O)Nc3ccc(S(=O)(=O)Cc4c(Cl)cccc4Cl)cc32)c1 [GSK398099],0%
6,O=C(Nc1n[nH]c2nc(-c3ccco3)c(Br)cc12)C1CCN(Cc2ccccc2)C1.O=C(O)[C@H](O)[C@@H](O)C(=O)O (stereo not drawn) [SB-742034],0%
7,COc1ccc(-c2coc3ccc(-c4nnc(C)o4)cc23)cc1,0%
8,O=c1cc(N2CCOCC2)nc2n(Cc3ccccc3F)ccn12 [GSK2297428],0%
9,COC(=O)c1cccc(NC(=O)NC2CCN(c3ccnc(Nc4ccc(F)cc4)n3)C2)c1 (stereo not drawn) [GSK1379725],6%
10,Cc1c(Cn2c(C)c(C)n3c(=O)cc(N4CCOCC4)nc23)cccc1C(F)(F)F [GSK2328680],0%
11,CNC(=O)c1ccc(C)c(-n2c(C)cc(OCc3ccc(F)cc3F)c(Br)c2=O)c1,0%
12,COc1ccc(Nc2nccc(N3CCC(NC(=O)c4cc5ccccc5s4)C3)n2)cc1 (stereo not drawn) [GSK1379738],23%
13,CC(=O)c1cccc(NC(=O)NC2CCN(c3ccnc(Nc4ccc(F)cc4)n3)C2)c1 (stereo not drawn) [GSK1379710],28%
14,O=C1NC(=O)C(c2ccc(Cl)cc2)=C1Nc1cccc(Cl)c1 [SB-317651],6%
15,Cc1ccc(NC(=O)Nc2ccccc2F)cc1-c1ccc(C(=O)Nc2ccncc2)cc1 [GSK1398477],0%
16,Cc1ccc(NC(=O)c2ccc(Cl)cc2)cc1-c1ccc(C(=O)Nc2ccncc2)cc1 [GSK1398467],3%
17,Cc1ccccc1-c1cc(-c2c[nH]nc2-c2ccccn2)ccn1 [GW680061],4%
18,CC[C@@H]1CO[C@H](C(=O)Nc2ccccc2)CN1c1cc(-c2ccc3c(N)n[nH]c3c2)nc(NC)n1 [GSK2376236],0%

row,Structure (SMILES),%Inh
1,COc1ccc(CSc2nnc(-c3ccc4ncsc4c3)o2)cc1C(F)(F)F,0%
2,Cc1ccc(-c2nc(Nc3ccncc3)c3ccccc3n2)s1 [GSK189015],0%
3,Cc1ccccc1Cn1ccn2c(=O)cc(N3CCOCC3)nc12 [GSK2269905],0%
4,CS(=O)(=O)CCNCc1nc(-c2ccc3ncnc(Nc4ccc5c(cnn5Cc5ccccc5)c4)c3c2)cs1.Cl.Cl [GW569716],42%
5,Cc1nccc(-c2c(-c3ccc(F)cc3)ncn2CCCN2CCOCC2)n1.Cl [SB-282975],0%
6,Cn1cncc1C(=O)NC1CCN(c2ccnc(Nc3ccc(F)cc3)n2)C1 (stereo not drawn) [GSK1379717],0%
7,CN1c2ccc(-c3ccc(C(N)=O)cc3)cc2-c2[nH]ncc2S1(=O)=O,0%
8,CC(C)c1cc(-c2ccc3c(N)n[nH]c3c2)nc(N)n1 [GSK2250882],0%
9,O=C(Nc1n[nH]c2nc(-c3cccs3)c(Br)cc12)C1CC1 [SB-735297],0%
10,Cc1ccc(NC(=O)Nc2ccc(Cl)cc2)cc1-c1ccc(C(=O)Nc2ccncc2)cc1 [GSK1398472],3%
11,Fc1ccc(-c2nn3cccc(F)c3c2-c2ccncc2)cc1 [GW475620],0%
12,CC(C)c1ccc(O)cc1Nc1ccnc2ccc(C(F)(F)F)cc12 [GW482059],0%
13,Fc1ccc(-c2nc3n(c2-c2ccncc2)CCS3)cc1 [GI98581],3%
14,O=C(Nc1n[nH]c2cc(-c3ccsc3)ccc12)C1CC1 [SB-732932],52%
15,Cc1cnc(N)c(/C=C/c2cncc(C(=O)NCCc3ccc(Cl)cc3Cl)c2)c1.Cl [GSK190937],0%
16,CC(=O)c1c(C)c2cnc(Nc3ccc(N4CCNCC4)cn3)nc2n(C2CCCC2)c1=O,89%
17,COc1ccc2cc(-c3nc(-c4ccccc4C(C)C)[nH]c3-c3ccncc3)ccc2c1 [SB-660566],0%
18,CCc1ccc(-c2ccc3c(c2)-c2n[nH]cc2S(=O)(=O)N3C)cc1,0%

# System: MAK
# Conditions: concentration: 1 μM, replicates: in singlicate; n = 1
row,Structure (SMILES),%Inh
1,COc1cccc(NC(=O)Nc2ccc(C)c(-c3ccc(C(=O)Nc4ccncc4)cc3)c2)c1 [GSK1398474],100%
2,CS(=O)(=O)Cc1ccc(Nc2nccc(-c3c(-c4cccc(NC(=O)C5CCCCC5)c4)nn4ncccc34)n2)cc1 [GSK350559],0%
3,COc1ccc(Nc2nccc(-c3ccc(NC(=O)c4cc5cc(F)ccc5[nH]4)cc3)n2)cc1 [GSK1229496],22%
4,Cc1cccc2c(-c3ccncn3)c(-c3ccc(F)cc3)nn12 [GW515532],57%
5,NS(=O)(=O)c1cccc(N/C=C2\C(=O)Nc3ccc(S(=O)(=O)Cc4c(Cl)cccc4Cl)cc32)c1 [GSK398099],28%
6,O=C(Nc1n[nH]c2nc(-c3ccco3)c(Br)cc12)C1CCN(Cc2ccccc2)C1.O=C(O)[C@H](O)[C@@H](O)C(=O)O (stereo not drawn) [SB-742034],25%
7,COc1ccc(-c2coc3ccc(-c4nnc(C)o4)cc23)cc1,0%
8,O=c1cc(N2CCOCC2)nc2n(Cc3ccccc3F)ccn12 [GSK2297428],8%
9,COC(=O)c1cccc(NC(=O)NC2CCN(c3ccnc(Nc4ccc(F)cc4)n3)C2)c1 (stereo not drawn) [GSK1379725],16%
10,Cc1c(Cn2c(C)c(C)n3c(=O)cc(N4CCOCC4)nc23)cccc1C(F)(F)F [GSK2328680],16%
11,CNC(=O)c1ccc(C)c(-n2c(C)cc(OCc3ccc(F)cc3F)c(Br)c2=O)c1,0%
12,COc1ccc(Nc2nccc(N3CCC(NC(=O)c4cc5ccccc5s4)C3)n2)cc1 (stereo not drawn) [GSK1379738],86%
13,CC(=O)c1cccc(NC(=O)NC2CCN(c3ccnc(Nc4ccc(F)cc4)n3)C2)c1 (stereo not drawn) [GSK1379710],47%
14,O=C1NC(=O)C(c2ccc(Cl)cc2)=C1Nc1cccc(Cl)c1 [SB-317651],16%
15,Cc1ccc(NC(=O)Nc2ccccc2F)cc1-c1ccc(C(=O)Nc2ccncc2)cc1 [GSK1398477],30%
16,Cc1ccc(NC(=O)c2ccc(Cl)cc2)cc1-c1ccc(C(=O)Nc2ccncc2)cc1 [GSK1398467],0%
17,Cc1ccccc1-c1cc(-c2c[nH]nc2-c2ccccn2)ccn1 [GW680061],34%
18,CC[C@@H]1CO[C@H](C(=O)Nc2ccccc2)CN1c1cc(-c2ccc3c(N)n[nH]c3c2)nc(NC)n1 [GSK2376236],21%

row,Structure (SMILES),%Inh
1,COc1ccc(CSc2nnc(-c3ccc4ncsc4c3)o2)cc1C(F)(F)F,0%
2,Cc1ccc(-c2nc(Nc3ccncc3)c3ccccc3n2)s1 [GSK189015],36%
3,Cc1ccccc1Cn1ccn2c(=O)cc(N3CCOCC3)nc12 [GSK2269905],0%
4,CS(=O)(=O)CCNCc1nc(-c2ccc3ncnc(Nc4ccc5c(cnn5Cc5ccccc5)c4)c3c2)cs1.Cl.Cl [GW569716],11%
5,Cc1nccc(-c2c(-c3ccc(F)cc3)ncn2CCCN2CCOCC2)n1.Cl [SB-282975],25%
6,Cn1cncc1C(=O)NC1CCN(c2ccnc(Nc3ccc(F)cc3)n2)C1 (stereo not drawn) [GSK1379717],22%
7,CN1c2ccc(-c3ccc(C(N)=O)cc3)cc2-c2[nH]ncc2S1(=O)=O,0%
8,CC(C)c1cc(-c2ccc3c(N)n[nH]c3c2)nc(N)n1 [GSK2250882],0%
9,O=C(Nc1n[nH]c2nc(-c3cccs3)c(Br)cc12)C1CC1 [SB-735297],34%
10,Cc1ccc(NC(=O)Nc2ccc(Cl)cc2)cc1-c1ccc(C(=O)Nc2ccncc2)cc1 [GSK1398472],18%
11,Fc1ccc(-c2nn3cccc(F)c3c2-c2ccncc2)cc1 [GW475620],0%
12,CC(C)c1ccc(O)cc1Nc1ccnc2ccc(C(F)(F)F)cc12 [GW482059],25%
13,Fc1ccc(-c2nc3n(c2-c2ccncc2)CCS3)cc1 [GI98581],63%
14,O=C(Nc1n[nH]c2cc(-c3ccsc3)ccc12)C1CC1 [SB-732932],41%
15,Cc1cnc(N)c(/C=C/c2cncc(C(=O)NCCc3ccc(Cl)cc3Cl)c2)c1.Cl [GSK190937],9%
16,CC(=O)c1c(C)c2cnc(Nc3ccc(N4CCNCC4)cn3)nc2n(C2CCCC2)c1=O,0%
17,COc1ccc2cc(-c3nc(-c4ccccc4C(C)C)[nH]c3-c3ccncc3)ccc2c1 [SB-660566],0%
18,CCc1ccc(-c2ccc3c(c2)-c2n[nH]cc2S(=O)(=O)N3C)cc1,0%
